From PubChem
dFosB activator: activators of mouse delta FosB homodimer. P13346. purified delta FosB, TAMRA-CDK5 oligo fluorescence polarization; percent of positive-control signal above neutral wells. activation, % at 25 µM. hit rate 0.99% among 340,000;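 active = mean activation above about 17%, with every replicate also reaching it, limit read from the data, passing the limit was not always enough; inconclusive = only one of the two conditions met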
MEKK2wt PB1 HTS: raises or lowers MEK5 binding to wildtype human MEKK2 PB1 domain | AID 1531 | hit rate 1.1% among 290,000 | binding response (% of control), % at 10 µM | Q9Y2U5 | bead flow cytometry, Alexa488-MEK5 binding to MEKK2 WT; actives lie on both sides; in the data active = binding response below about 67% or above about 130%; inconclusive = no clear call, values can overlap the other calls; inactive = in between
MEKK3 PB1 HTS: MEKK3-MEK5 PB1 interaction, increase or decrease | AID 1529 | hit rate 1.4% among 290,000 | Q99759 | binding response (% of control), % at 10 µM | bead-based flow cytometry, Alexa488-MEK5 binding to MEKK3; actives lie on both sides; 0 = blocked by unlabeled MEK5, 100 = vehicle;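 active = binding response more than 3 SD above or below the average of its plate-row segment, actives on both sides; inconclusive = wells at one plate position flagged as instrument error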;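 also: Alexa488 bead fluorescence after subtracting the streptavidin-only scavenger bead signal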
Target sequence (Q99759 whole entry, looked up): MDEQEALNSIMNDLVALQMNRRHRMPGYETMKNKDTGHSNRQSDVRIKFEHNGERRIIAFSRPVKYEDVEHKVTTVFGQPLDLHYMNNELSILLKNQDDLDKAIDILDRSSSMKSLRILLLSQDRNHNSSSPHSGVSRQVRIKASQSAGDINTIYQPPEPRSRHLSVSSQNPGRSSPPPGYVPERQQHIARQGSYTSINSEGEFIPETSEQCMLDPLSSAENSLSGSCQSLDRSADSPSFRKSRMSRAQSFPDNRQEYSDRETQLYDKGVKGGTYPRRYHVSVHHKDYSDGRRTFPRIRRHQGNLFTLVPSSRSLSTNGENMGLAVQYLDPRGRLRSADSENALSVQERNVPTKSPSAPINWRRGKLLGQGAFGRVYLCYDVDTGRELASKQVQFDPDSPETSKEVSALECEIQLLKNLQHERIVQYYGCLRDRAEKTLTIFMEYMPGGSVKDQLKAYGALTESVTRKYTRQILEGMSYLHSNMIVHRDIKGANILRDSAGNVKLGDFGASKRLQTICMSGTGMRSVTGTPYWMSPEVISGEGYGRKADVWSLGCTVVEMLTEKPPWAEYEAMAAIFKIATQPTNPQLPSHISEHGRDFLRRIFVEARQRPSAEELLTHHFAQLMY
DNA FID counter: counter-screen for HCV NS3 helicase inhibitors: DNA intercalator displacement; AID 1845; inhibition, % at 7.9 µM; DNA fluorescent intercalator displacement, fluorescence; hit rate 0.17% among 290,000; in the data active = inhibition above about 37%;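 also: 0% = vehicle and 100% = reference compound; higher means more ethidium bromide displaced from hairpin DNA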
MEKK2mut PB1 HTS: signal of MEK5 binding to mutant human MEKK2 PB1 domain | bead flow cytometry, Alexa488-MEK5 binding to MEKK2 mutant | hit rate 0.35% among 290,000 | percent response, % at 10 µM; in the data active = percent response above about 24%, passing the limit was not always enough
MEKK2wt confirm: raises or lowers MEK5 binding to wildtype human MEKK2, retest | AID 1892 | shares compounds with MEKK3 PB1 HTS | binding response (% of control), % at 10 µM | bead flow cytometry, Alexa488-MEK5 binding to MEKK2 WT; actives lie on both sides | hit rate 2.4% among 5,900; in the data active = binding response below about 16% or above about 210%; inactive = in between
MEKK2mut confirm: signal of MEK5 binding to mutant human MEKK2, retest. hit rate 2% among 5,900. percent response, % at 10 µM. shares compounds with MEKK3 PB1 HTS. bead flow cytometry, Alexa488-MEK5 binding to MEKK2 mutant. AID 1893; in the data active = percent response mostly above about 71%, no sharp cut-off; inactive = mostly below about 38%;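 also: higher means compound restores mutant binding toward wildtype level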
MEKK3-MEK5 inh: MEKK3-MEK5 PB1 inhibition, single concentration confirmation | AID 1894 | shares compounds with MEKK3 PB1 HTS | binding response (% of control), % at 10 µM | hit rate 1.8% among 5,900 | bead flow cytometry, Alexa488-MEK5 binding to MEKK3; hits give low values;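 active = binding response below 72% of control, or above a set upper limit, though filed actives all read lower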;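 also: 100% = DMSO only wells and 0% = binding blocked by excess unlabeled MEK5; lower values mean stronger disruption of MEK5 binding to MEKK3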
An asterisk follows results filed as active; ? = inconclusive; . = not tested or not shown; [ ] = another dose, or the depositor's remark. In the library only some 2.9% were active in any assay of this set; here they are far more common.

SMILES	dFosB activator	MEKK2wt PB1 HTS	MEKK3 PB1 HTS	DNA FID counter	MEKK2mut PB1 HTS	MEKK2wt confirm	MEKK2mut confirm	MEKK3-MEK5 inh
Cc1ccc(-c2csc(N(CCCN(C)C)C(=O)c3ccco3)n2)cc1	7.8	202.0*	114.0	20.0	30.0	183.0	49.0	107.0
O=C(NCCCN1CCN(c2cccc(Cl)c2)CC1)c1cccc(N2CCCC2=O)c1	-5.7	125.0	109.0	1.9	27.0*	113.0	20.0	107.0
CCCOc1ccc(C2NC(=O)NC2=O)cc1 (configuration not stated)	-3.0	120.0	123.0*	-2.9	8.0	108.0	3.0	108.0
COc1cc(C2C(N3C(=O)c4ccccc4C3=O)C(=O)N2c2cccc(C)c2)cc(OC)c1OC (configuration not stated)	.	97.0	113.0	-11.3	-2.0	.	.	.
CCS(=O)(=O)N1CCC(C(=O)NCc2ccc(OC)cc2)CC1	-1.8	94.0	100.0	7.2	-4.0	.	.	.
CC1(CCc2ccc3c(c2)OCO3)NC(=O)c2ccccc2N1 (configuration not stated)	-0.7	111.0	110.0	-6.1	3.0	.	.	.
CC1CCN(CC(=O)NCc2ccco2)CC1	4.7	87.0	99.0	-2.8	-12.0	.	.	.
CC1=CC(=C2C=CC(=O)C=C2)C=C(C)N1C	.	100.0	94.0	-2.5	-5.0	.	.	.
COc1ccc(CCNC(=O)[C@@H](NC(=O)N2CC(=O)Nc3ccccc32)C(C)C)cc1OC	-3.4	106.0	101.0	-34.2	5.0	.	.	.
CCCCOc1ccc(C(=O)NCC(=O)NC2CCCCC2)cc1	4.6	.	.	.	.	.	.	.
CN(C)CCC(=O)c1ccc(Cl)cc1	3.4	112.0	110.0	-0.8	27.0*	99.0	-4.0	99.0
COc1ccc2nc(SCC(=O)c3c(N)n(C4CC4)c(=O)[nH]c3=O)[nH]c2c1	-14.8	.	.	.	.	.	.	.
CCN(CC)S(=O)(=O)c1ccc(NC(=O)CO/N=C(\N)c2ccccc2)cc1	-7.8	.	.	.	.	.	.	.
CCSC1=NC2(CCCCC2)Nc2sc3c(c21)CCCC3	-9.4	2.0*[inhibitor]	3.0*[inhibitor]	-2.4	-16.0	97.0	1.0	97.0
Cc1cc(C)n(CCCNC(=O)CCNS(=O)(=O)c2ccccc2C(F)(F)F)n1	1.9	106.0	103.0	-22.4	5.0	.	.	.
CCN(CC(=O)NC)S(=O)(=O)c1ccc(C)cc1	1.4	95.0	96.0	-0.5	2.0	.	.	.
OC(COC(c1ccccc1)c1ccccc1)CN1CCc2ccccc2C1 (configuration not stated)	-11.0	102.0	103.0	5.8	6.0	.	.	.
CCCCNC(=S)N(C)/N=C/c1ccc(OCC(=O)Nc2ccc(OC)cc2)c(OC)c1	-6.8	107.0	142.0*	-15.5	-1.0	108.0	2.0	101.0
CCN1CCN(Cc2ccc(NC(=O)c3ccc(C)c(NC(=O)c4c[nH]c5cc(C(F)(F)F)ccc5c4=O)c3)cc2C(F)(F)F)CC1	-8.6	199.0*	115.0	.	83.0*	224.0*	131.0*	93.0
C/C(=N\OCC(=O)N/N=C/c1ccc(C)cc1O)c1cccs1	-6.6	120.0	124.0*	-8.8	7.0	109.0	7.0	108.0
Cc1ccc(NC(=O)CN2C(=O)N/C(=C/c3ccc(C)s3)C2=O)cc1	7.9	104.0	129.0*	0.7	1.0	98.0	0.0	103.0
COc1cccc(NC(=O)N2CCC(NC(=O)C3CCCCC3)CC2)c1	1.5	99.0	97.0	-22.8	4.0	.	.	.
CCCCCCCCCCOC(=O)Cn1c(COc2cccc(C)c2)[n+](C)c2ccccc21	?	402.0*	123.0*	24.2	112.0*	254.0*	90.0*	109.0
O=C(Nc1ccc(NC(=O)c2cccc([N+](=O)[O-])c2)cc1)c1cccc([N+](=O)[O-])c1	2.3	109.0	106.0	10.9	4.0	.	.	.
Fc1cccc(Nc2nc(Cl)nc(Cl)n2)c1	-5.1	3.0*[inhibitor]	3.0*[inhibitor]	1.2	-22.0	104.0	5.0	103.0
SMILES	dFosB activator	MEKK2wt PB1 HTS	MEKK3 PB1 HTS	DNA FID counter	MEKK2mut PB1 HTS	MEKK2wt confirm	MEKK2mut confirm	MEKK3-MEK5 inh
CCOc1ccccc1N/C(=N/c1nc(C)cc(C)n1)NC(=O)Nc1ccc(Cl)c(Cl)c1	.	94.0	72.0*[inhibitor]	-1.2	-1.0	100.0	-5.0	102.0
O=C1/C(=C/c2ccccc2)CCCc2ccccc21	5.1	99.0	105.0	0.8	-2.0	.	.	.
Oc1ccc2ccc3[nH]cnc3c2c1	-0.2	45.0*[inhibitor]	39.0*[inhibitor]	-4.9	5.0	95.0	-3.0	99.0
COCCCNc1nc(-c2ccncc2)nc2ccccc12	-28.7	107.0	103.0	-14.2	5.0	.	.	.
CCN(CC(=O)Nc1ccc(NC(C)=O)cc1)C(=O)c1ccc(N2CCCC2)c([N+](=O)[O-])c1	-7.2	.	.	.	.	.	.	.
C=CCOc1ccc(C2NC(=S)NC3=C2CCc2ccccc23)cc1 (configuration not stated)	-4.8	93.0	94.0	-13.0	-17.0	.	.	.
Cc1ccc(CN2CCSc3ccc(C(=O)NCc4ccco4)cc32)cc1	-5.2	58.0*[inhibitor]	56.0*[inhibitor]	-27.8	-15.0	100.0	-2.0	105.0
CCCCOC(=O)Cn1c(=O)n(CC(=O)OCCCC)c2ccccc21	-14.9	98.0	101.0	-31.4	2.0	.	.	.
CCN(CC(=O)NC)S(=O)(=O)c1ccc(Br)cc1	5.3	112.0	109.0	-2.9	24.0*	101.0	-4.0	98.0
COC1CCCN(Cc2cn(C)nc2-c2ccc(Oc3ccccc3)cc2)C1 (configuration not stated)	-13.0	100.0	97.0	11.8	1.0	.	.	.
COc1cc(/C=C(/NC(=O)c2ccccc2)C(=O)N2CCN(C)CC2)c([N+](=O)[O-])cc1OC	0.3	105.0	130.0*	0.1	4.0	107.0	5.0	103.0
Cc1cc(C)c(C#N)c(N2CCSCC2)n1	1.2	3.0*[inhibitor]	2.0*[inhibitor]	1.3	-31.0	84.0	-14.0	96.0
CC(C)(C)n1nnnc1C(c1cccnc1)N(Cc1ccccc1)Cc1cccs1 (configuration not stated)	-6.6	2.0*[inhibitor]	2.0*[inhibitor]	-3.0	-21.0	101.0	-4.0	102.0
Cc1nnc2ccc(-c3cccc(NC(=O)Cc4cccs4)c3)nn12	-32.4	99.0	104.0	-18.0	-1.0	.	.	.
COCCCNC(=S)NNC(=O)c1ccoc1C	-4.5	101.0	74.0*[inhibitor]	-5.7	-3.0	105.0	1.0	102.0
